Source: PubChem (several laboratories)
Compounds with a hit are over-represented: about 11% of the library has one in this group of screens.
Autophagy mod: modulators of autophagy; MEF GFP-LC3 puncta imaging; test concentration mostly 10 µM; hit rate 0.98% among 190,000; AID 463193; calls only at 10 µM (by protocol);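 active = percentage of spot-positive cells more than 3 SD above its plate mean, without a fluorescence outlier flag or 80% toxicity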;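 also: spot-positive cell cutoff set from DMSO-treated cells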
WT yeast gro inh: growth inhibition of WT yeast, mitochondrial fusion screen; inhibition, % at 10 µM; AID 1362; mitochondrial fusion phenotypic screen, WT strain; hit rate 2.1% among 190,000; in the data active = inhibition above about 58%; tested in S. cerevisiae
Insulin prom inh: TRM-6 insulin promoter activity inhibition; hit rate 0.9% among 130,000; TRM-6 cells (human fetal islet line), insulin promoter-eGFP reporter, imaging; reporter expression induced with tamoxifen; inhibition, % at 2 µM;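 active = inhibition above the mean plus 3 SD, with well images judged a real hit on visual review, cut at about 60% in these data, passing the limit was not always enough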
L major viab: Leishmania major promastigote growth inhibition; Leishmania major promastigotes, resazurin fluorescence viability; inhibition, % at 10 µM; hit rate 9% among 200,000; in the data active = inhibition above about 50%;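 also: promastigotes grown with compound for 44 hours at 28 °C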
Ins promoter up: MIN6 insulin promoter up-regulation | z-score at 5 µM | hit rate 0.3% among 190,000 | AID 1625 | MIN6 insulin promoter-GFP reporter, high-content imaging; hits give high values;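 active = z-score above 3 at 5 µM with at least 500 cells counted in the well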
* hit, by the source's call; i = inactive; x = no result given; + = active, no number.

SMILES	Autophagy mod	WT yeast gro inh	Insulin prom inh	L major viab	Ins promoter up
COc1ccc(Sc2ccc(/C=C3\C(=O)NN(c4ccccc4)C3=O)o2)cc1	i	22	29	56*	1.5
CCN(CC)CCCNc1nc(C)cc(COC)c1C#N	i	3	x	-2	0.68
CCOC(=O)c1[nH]c(C)c(C(=O)Nc2ccccc2F)c1C	+	13	16	4	-0.15
CC(C)N(Cc1cc2ccccc2[nH]c1=O)C(=O)C1CCCCC1	+	-41	x	1	0.39
O=C(O)Cn1cc(/C=C/[N+](=O)[O-])c2ccccc21	i	-12	0	-3	-0.05
Cc1cccc(C)c1NC(=S)NCCSc1ccc(Cl)cc1	i	80*	36	37	x
Nc1cccc(Nc2ccccc2)c1	i	-3	x	-3	-0.06
CN(C)c1nc(NCc2ccccc2)nc(N/N=C/c2cccc(Br)c2)n1	i	46	-44	52*	0.13
O=C(C1CCN(S(=O)(=O)c2cccc3nsnc23)CC1)N1CCc2ccccc21	i	-4	0	87*	x
CC1(C)SC[C@H](C(=O)Nc2cccc(Cl)c2)N1C=O	x	x	x	x	0.02
CC(=O)C1C(=O)c2c(cccc2[N+](=O)[O-])C1=Nc1ccc(S(N)(=O)=O)cc1 (stereo unspecified)	i	2	x	0	-0.03
Nc1ccc2c(c1)C(=O)Cc1ccccc1S2	i	-3	-15	2	0.8
O=C(Cc1ccccc1)NNC1=NS(=O)(=O)c2ccccc21	i	-10	x	-8	0.02
Cc1ccc(S(=O)(=O)NCC(=O)N/N=C/c2ccccc2O)cc1	i	-16	x	0	-0.45
Oc1ccc(/C=N/NC(=S)Nc2cccnc2)c(O)c1	i	-13	15	84*	-0.18
CCOc1ccc(Br)cc1C1C(C(=O)OC)=C(N)Oc2cc(N(C)C)ccc21 (stereo unspecified)	i	59*	x	100*	x
COc1ccc(OC)c(NC(=O)c2cc3n(n2)C(C(F)(F)F)CC(c2ccc4c(c2)OCO4)N3)c1 (stereo unspecified)	i	x	x	27	x
CCOC(=O)C1C(=O)C=C(c2ccc(C)cc2)CC1c1ccccc1 (stereo unspecified)	i	40	x	10	-0.36
Oc1ccc(/C=N/Nc2cc(N3CCOCC3)nc(N3CCOCC3)n2)cc1	i	x	-90	-10	x
CCOC(=O)C1(CCCc2ccccc2)CCN(CCCn2cccn2)CC1	i	7	x	76*	0.33
CC(C)OP(=O)(OC(C)C)C(NC(=O)c1ccccc1Br)C(N)=O (stereo unspecified)	x	x	x	x	-0.09
COC(=O)c1ccccc1N/C=C/C(=O)c1ccc(Br)cc1	i	36	-16	73*	0.21
O=C(COc1ccccc1O)Nc1ccccc1Cl	i	8	29	-2	x
O=C(CCN1CCN(C/C=C/c2ccccc2)CC1)Nc1ccccc1	i	5	32	93*	-0.4
COc1ccccc1NC(=O)c1cc2n(n1)C(C(F)(F)F)CC(c1ccc3c(c1)OCO3)N2 (stereo unspecified)	i	4	-42	62*	-1.3
SMILES	Autophagy mod	WT yeast gro inh	Insulin prom inh	L major viab	Ins promoter up
Brc1cnc2nc[nH]c2c1	x	x	x	x	0.23
Cc1cc(C(=O)CSc2nc(N)cc(N)n2)c(C)n1-c1cccc(C(F)(F)F)c1	i	-3	8	82*	1.4
C[C@H](NC(=O)c1ccccc1Cl)C(=O)NCc1cccs1	i	4	7	-4	-0.5
CC1(C)CC(=O)C(N=Nc2cc(Cl)c(Cl)c(Cl)c2)=C(O)C1	i	7	-22	-3	-0.04
COc1ccc(C(c2nnnn2C2CCCCC2)N2CCN(c3ccccc3)CC2)cc1 (stereo unspecified)	i	x	x	84*	-1.1
Cc1nnsc1C(=O)NNC(=O)c1cccc2ccccc12	x	x	x	x	-0.48
CCc1sc2nc(SCC(=O)Nc3cc(C)on3)n(-c3cccc(OC)c3)c(=O)c2c1C	+	0	20	4	0.17
O=C(Cc1ccccc1)N/N=C/c1ccc(-c2ccc([N+](=O)[O-])cc2)o1	+	-6	0	35	0.8
COc1ccccc1NC(=S)N1CCn2cccc2C1c1cccnc1 (stereo unspecified)	i	0	0	78*	0.18
Cc1ccc(S(=O)(=O)NCCC(=O)Nc2ccc(C)cc2C(=O)c2ccccc2)cc1	i	2	-61	4	-0.3
O=[N+]([O-])c1cc(-c2cnc3ccccc3n2)ccc1Oc1ccc(Cl)cc1	+	33	x	-12	0.37
CN(C)c1nc(OCCNC(=O)COc2ccc(Cl)cc2Cl)nc(N2CCOCC2)n1	i	-8	-211	6	0.75
CC(C)Cn1c(O)c(/C=C2\C=NN=C2c2ccccc2)sc1=S	i	63*	-3	13	-1.1
Oc1ccc(Br)cc1/C=N/Nc1nc(N2CCCCC2)nc(N2CCOCC2)n1	i	50	x	91*	0.21
COC(=O)c1cccc(NC(=O)NC2CCCN2S(=O)(=O)c2ccc(Cl)cc2)c1 (stereo unspecified)	i	-15	-3	76*	0.83
COc1ccc(-n2c(SCC3CNC(=O)O3)nnc2-c2ccc(Cl)cc2)cc1 (stereo unspecified)	i	-12	17	92*	0.23
CCOc1ccc2c(c1)S/C(=C\c1cccs1)C(=O)N2	x	x	x	x	0.03
CCCCCCOC(=O)C(C#N)c1nc2ccccc2nc1N1CCN(C)CC1 (stereo unspecified)	i	2	-81	54*	-0.41
O=C(O)CCCCCCCCCCP(=O)(c1ccccc1)c1ccccc1	x	x	x	x	-0.03
CCSC1=C(C#N)C2(CCCCC2)C(C#N)=C(N)N1	i	-5	0	20	-1
CCc1ccc2nc(SCC(=O)Nc3ccccc3N3CCOCC3)c(C#N)cc2c1	x	x	x	x	2.2
C=CCn1c(SCC(=O)NC23CC4CC(CC(C4)C2)C3)nc2cc(C(=O)O)ccc2c1=O	i	1	42	-10	0.62
CCOC(=O)N1CCc2c(sc(NC(=O)c3ccc(Cl)s3)c2C(N)=O)C1	i	24	x	82*	x
CN1CCCN(Cc2nc(-c3ccc(Cl)cc3)no2)CC1	i	14	x	93*	-0.07
C=CCN(CC=C)CCCOc1ccccc1C(=O)OC	i	-2	x	33	-1.5
O=C(COc1ccccc1C(=O)c1cnn(-c2ccccc2)c1)Nc1ccccc1	i	40	x	8	-0.5
COc1ccc(NC(=O)CSc2nc3ccsc3c(=O)n2CCCCCC(=O)O)cc1	i	-8	x	-1	-1
CCN1C(=O)/C(=C\c2cn(-c3ccccc3)nc2-c2cccnc2)SC1=S	+	-4	-46	24	1.1
Cc1[nH]c2ccccc2c1/C=N/Nc1ccccn1	i	16	-28	56*	-1
CC(C)=CC1C(C(=O)Nc2ccc(Br)cn2)C1(C)C (stereo unspecified)	i	27	x	5	-0.18
